# Test results: PubChem BioAssay (EPA / NIEHS)
# “And” between values parts separate entries of the source, which are not always exact repeats. Equal values may be shown once. Inconclusive results are not listed. The source holds several records for some structures; these can differ, active in one and inactive in another. The source made the active and inactive calls. How the source made its calls: active means hit-call score of the fitted dose curve at least 0.9, where 1 is the maximum; inconclusive means response in the unintended direction; inactive means score below 0.9.
# Columns and labels:
# [1] = target: Estrogen receptor (Homo sapiens) (UniProt P03372); assay: NVS_NR_hER: NovaScreen (NVS) Nuclear Receptor Binding Assay for human Estrogen Receptor (ER) (AID 2283348)
# In short: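 MCF7-derived receptor extract, radiolabelled ligand, competitive displacement. Read: scintillation counts at 18 h. DMSO = negative control/baseline. Primary 25 uM duplicate; follow-up concentration–response.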
# [2] = system: NCBI gene 100848466; assay: NVS_NR_bPR: NovaScreen (NVS) Nuclear Receptor Binding Assay for bovine Progextron Receptor (PR) (AID 2283343);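 further: actives lower bound radioligand signal below DMSO meaning displacement of the label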
# In short: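 Scintillation counts of bound radioligand were read 18 hours after chemical addition to membranes extracted from bovine uterus. Displacement was scored as loss of signal relative to DMSO controls. Screening began at 25 uM in duplicate.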
# [3] = target: chimpanzee Androgen Receptor (AR), AR (gene 747460) (UniProt O97775); assay: NVS_NR_cAR: NovaScreen (NVS) Nuclear Receptor Binding Assay for chimpanzee Androgen Receptor (AR) (AID 2283346);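 further: radioligand displacement from AR measured by scintillation counting in a cell-free assay; a loss of bound radioligand signal versus DMSO counts as binding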
# In short: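 Radioligand binding to chimpanzee AR expressed in Sf9/Sf21 cells, cell-free, measured 72 h after dosing by lysate-based scintillation counting. Loss of signal vs DMSO; initial duplicate screen at 25 uM, actives retested in concentration series.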
# [4] = target: Estrogen receptor (Homo sapiens) (UniProt P03372); assay: OT_ER_ERaERa_1440: Odyssey Thera (OT) 24-hour HEK293T Protein-Complementation Assay for Estrogen Receptor-alpha/-alpha Homodimer (AID 2283349);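 further: hits raise fluorescence above DMSO for agonists and antagonists alike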
# In short: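 Cells (HEK293T) carrying the fragment-tagged ERα LBD (aa 310-547) pair are treated with chemical for 24 hours. Nuclear and/or cytoplasmic fluorescence is then quantified on a laser scanning cytometer. Activity is scored as signal gain against DMSO.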
# [5] = target: Bile acid receptor (Homo sapiens) (UniProt Q96RI1); assay: NVS_NR_hFXR_Antagonist: NovaScreen (NVS) Nuclear Receptor Binding Assay for human Farnesoid X Receptor Antagonism (FXR) (AID 2283350)
# In short: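 Antagonist-format time-resolved FRET binding assay with extracted human receptor protein, read 1 hour after compound addition. Compounds first screened at 25 uM in duplicate, then actives tested in concentration series, with loss of signal relative to DMSO.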
# [6] = target: Estrogen receptor (Homo sapiens) (UniProt P03372); assay: OT_ER_ERaERa_0480: Odyssey Thera (OT) 8-hour HEK293T Protein-Complementation Assay for Estrogen Receptor-alpha/-alpha Homodimer (AID 2283351);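 further: rise in fluorescence from reassembled reporter fragments on ERα LBD homodimer in nucleus or whole cell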
# In short: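 Cells were treated for 8 hours, then imaged on a laser scanning plate cytometer. Complementation of reporter fragments fused to the human ERα ligand-binding domain (residues 310-547) in HEK293T gave fluorescence, and gain of signal over vehicle was fitted.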
# [7] = target: Estrogen receptor (Homo sapiens) + Estrogen receptor beta (Homo sapiens) (UniProt P03372+Q92731); assay: OT_ER_ERaERb_0480: Odyssey Thera (OT) 8-hour HEK293T Protein-Complementation Assay for Estrogen Receptor-alpha/-beta Heterodimer (AID 2283352)
# In short: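 HEK293T protein-fragment complementation assay of ER-alpha/ER-beta LBD heterodimerisation, read 8 h after dosing. Mean nuclear/cytoplasmic fluorescence intensity measured by laser scanning cytometry; gain of signal fitted relative to DMSO.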
# Chain of chimpanzee Androgen Receptor (AR), AR (gene 747460) (O97775 whole entry, looked up): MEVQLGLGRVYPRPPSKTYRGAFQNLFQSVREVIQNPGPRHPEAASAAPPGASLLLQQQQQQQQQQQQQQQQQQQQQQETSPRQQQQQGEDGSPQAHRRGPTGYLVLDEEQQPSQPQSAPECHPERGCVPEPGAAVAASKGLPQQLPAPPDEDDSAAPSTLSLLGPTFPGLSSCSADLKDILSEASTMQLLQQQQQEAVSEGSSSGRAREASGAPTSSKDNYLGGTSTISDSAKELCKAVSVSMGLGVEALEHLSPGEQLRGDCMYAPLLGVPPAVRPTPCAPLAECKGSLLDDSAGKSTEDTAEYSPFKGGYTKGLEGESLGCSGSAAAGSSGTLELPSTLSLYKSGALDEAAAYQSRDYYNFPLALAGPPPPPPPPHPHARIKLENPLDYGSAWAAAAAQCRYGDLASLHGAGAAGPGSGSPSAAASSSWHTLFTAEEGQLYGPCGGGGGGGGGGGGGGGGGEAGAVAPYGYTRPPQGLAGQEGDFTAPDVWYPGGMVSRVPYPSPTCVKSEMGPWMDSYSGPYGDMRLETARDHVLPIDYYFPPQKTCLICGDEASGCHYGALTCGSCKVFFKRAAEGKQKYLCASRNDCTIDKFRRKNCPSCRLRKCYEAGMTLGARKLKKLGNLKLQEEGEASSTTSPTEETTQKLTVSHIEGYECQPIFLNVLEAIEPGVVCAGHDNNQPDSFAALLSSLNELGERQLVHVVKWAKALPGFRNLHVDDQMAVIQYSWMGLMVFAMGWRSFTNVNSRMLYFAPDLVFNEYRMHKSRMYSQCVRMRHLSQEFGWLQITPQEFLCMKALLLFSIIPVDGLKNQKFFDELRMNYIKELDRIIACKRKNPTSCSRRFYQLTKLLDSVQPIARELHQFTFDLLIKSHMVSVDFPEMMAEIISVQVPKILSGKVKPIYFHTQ
# Chain of Estrogen receptor (Homo sapiens) + Estrogen receptor beta (Homo sapiens) (P03372 whole entry, looked up, the tested form may be a part): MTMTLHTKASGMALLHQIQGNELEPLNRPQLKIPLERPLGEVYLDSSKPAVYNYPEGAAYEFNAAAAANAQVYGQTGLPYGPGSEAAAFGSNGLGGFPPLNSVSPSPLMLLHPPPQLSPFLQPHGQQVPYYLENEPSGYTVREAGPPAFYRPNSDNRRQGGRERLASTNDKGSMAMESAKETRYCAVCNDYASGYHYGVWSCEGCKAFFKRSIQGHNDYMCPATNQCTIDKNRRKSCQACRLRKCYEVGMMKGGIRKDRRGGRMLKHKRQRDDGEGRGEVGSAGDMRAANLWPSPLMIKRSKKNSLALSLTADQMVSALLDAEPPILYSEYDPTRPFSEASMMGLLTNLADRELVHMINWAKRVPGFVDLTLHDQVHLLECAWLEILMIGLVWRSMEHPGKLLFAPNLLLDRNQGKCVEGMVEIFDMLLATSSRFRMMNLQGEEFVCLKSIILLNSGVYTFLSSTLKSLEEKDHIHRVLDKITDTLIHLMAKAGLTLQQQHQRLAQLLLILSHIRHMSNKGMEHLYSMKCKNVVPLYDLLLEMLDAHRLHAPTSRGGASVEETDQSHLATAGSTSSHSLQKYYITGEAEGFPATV
# Chain of Estrogen receptor (Homo sapiens) + Estrogen receptor beta (Homo sapiens) (Q92731 whole entry, looked up, the tested form may be a part): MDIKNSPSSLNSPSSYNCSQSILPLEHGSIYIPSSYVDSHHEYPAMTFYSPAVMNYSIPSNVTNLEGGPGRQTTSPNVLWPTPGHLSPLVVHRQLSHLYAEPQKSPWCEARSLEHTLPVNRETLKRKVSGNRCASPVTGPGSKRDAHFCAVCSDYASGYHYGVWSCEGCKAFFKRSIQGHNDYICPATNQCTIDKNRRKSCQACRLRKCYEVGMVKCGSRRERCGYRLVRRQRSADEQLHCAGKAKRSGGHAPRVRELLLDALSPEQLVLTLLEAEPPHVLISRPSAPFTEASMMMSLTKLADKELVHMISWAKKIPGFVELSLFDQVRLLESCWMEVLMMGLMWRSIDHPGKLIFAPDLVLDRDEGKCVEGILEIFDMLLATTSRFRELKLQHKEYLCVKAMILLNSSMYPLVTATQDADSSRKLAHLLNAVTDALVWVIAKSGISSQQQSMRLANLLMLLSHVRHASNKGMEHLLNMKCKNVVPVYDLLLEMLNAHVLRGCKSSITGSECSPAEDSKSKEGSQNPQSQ
# Chain of Estrogen receptor (Homo sapiens) (P03372 whole entry, looked up, the tested form may be a part): as the sequence (P03372 whole entry, looked up, the tested form may be a part) above
# Chain of Bile acid receptor (Homo sapiens) (Q96RI1 whole entry, looked up): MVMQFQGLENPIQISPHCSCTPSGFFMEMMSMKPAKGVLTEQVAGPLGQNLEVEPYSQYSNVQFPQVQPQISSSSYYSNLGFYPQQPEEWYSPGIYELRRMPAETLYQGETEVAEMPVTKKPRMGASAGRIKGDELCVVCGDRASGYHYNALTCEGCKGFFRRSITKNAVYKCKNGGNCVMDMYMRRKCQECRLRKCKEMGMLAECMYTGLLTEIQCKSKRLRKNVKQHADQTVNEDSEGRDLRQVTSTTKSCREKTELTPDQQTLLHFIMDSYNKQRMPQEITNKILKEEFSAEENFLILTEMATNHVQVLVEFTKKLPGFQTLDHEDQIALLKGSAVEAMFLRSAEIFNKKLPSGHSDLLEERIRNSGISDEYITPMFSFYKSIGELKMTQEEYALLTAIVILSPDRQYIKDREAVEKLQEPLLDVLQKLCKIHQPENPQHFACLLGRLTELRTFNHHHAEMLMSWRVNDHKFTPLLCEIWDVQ
smiles,measurement,setting,value
Clc1ccc(C(c2ccccc2Cl)C(Cl)(Cl)Cl)cc1 (centres undefined),outcome,[1],inactive
C[C@]12CCC(=O)C=C1CC[C@@H]1[C@@H]2CC[C@]2(C)C(=O)CC[C@@H]12,AC50,[2],12.8 µM (active)
same,AC50,[3],0.182 µM (active)
same,AC50,[1],38.5 µM (active)
same,outcome,[1],inactive
same,outcome,[4],inactive
same,AC50,[5],1.35 µM (active)
same,outcome,[6],inactive
same,outcome,[7],inactive
Cc1ccc(O)c(C)c1,outcome,[1],inactive
same,outcome,[4],inactive
same,outcome,[6],inactive
same,outcome,[7],inactive
N#Cc1ccc(N(CC(N)=O)CC(F)(F)F)cc1C(F)(F)F,AC50,[3],0.0178 µM (active)
same,outcome,[4],inactive
same,outcome,[6],inactive
same,outcome,[7],inactive
ClC(Cl)=C(c1ccc(Cl)cc1)c1ccc(Cl)cc1,AC50,[3],16.8 µM (active)
same,outcome,[1],inactive
same,AC50,[4],84.3 µM (active) and 78.6 µM (active)
same,outcome,[4],inactive
same,AC50,[6],80.1 µM (active) and 56.9 µM (active) and 63.7 µM (active)
O=NN(c1ccccc1)c1ccccc1,outcome,[1],inactive
same,outcome,[4],inactive
same,outcome,[6],inactive
ClC1=C(Cl)[C@]2(Cl)[C@@H]3[C@H]4C[C@H]([C@@H]5O[C@H]45)[C@@H]3[C@@]1(Cl)C2(Cl)Cl,outcome,[1],inactive
same,outcome,[4],inactive
same,outcome,[6],inactive
Nc1ccc(-c2ccc(N)cc2)cc1,AC50,[3],19.9 µM (active)
same,outcome,[1],inactive
same,outcome,[4],inactive
same,outcome,[6],inactive
same,outcome,[7],inactive
CCOCCOC(C)=O,outcome,[1],inactive
same,outcome,[4],inactive
same,outcome,[6],inactive
Oc1c(Cl)c(Cl)c(Cl)c(Cl)c1Cl,AC50,[3],5 µM (active)
same,outcome,[4],inactive
same,outcome,[6],inactive
CC(C)(c1ccccc1)c1ccc(O)cc1,AC50,[2],19.2 µM (active)
same,AC50,[3],25 µM (active)
same,AC50,[4],11.9 µM (active) and 12 µM (active) and 12.1 µM (active)
same,AC50,[6],11.9 µM (active) and 12 µM (active)
same,AC50,[7],2.01 µM (active) and 11.9 µM (active)
Cc1cc(-c2ccc(N)c(C)c2)ccc1N,AC50,[3],888 nM (active) and 16 µM (active)
same,AC50,[1],0.0153 µM (active)
same,outcome,[1],inactive
same,outcome,[4],inactive
same,AC50,[6],72.3 µM (active)
same,outcome,[6],inactive
O=C(O)C(F)(F)C(F)(F)C(F)(F)C(F)(F)C(F)(F)C(F)(F)C(F)(F)C(F)(F)C(F)(F)F,outcome,[1],inactive
same,outcome,[4],inactive
same,outcome,[6],inactive
CC(C)(O)C(=O)Nc1ccc([N+](=O)[O-])c(C(F)(F)F)c1,AC50,[2],4.47 µM (active)
same,AC50,[3],155 nM (active) and 268 nM (active)
same,outcome,[1],inactive
same,outcome,[4],inactive
same,outcome,[6],inactive
same,outcome,[7],inactive
